# About 83,000 compounds went through this panel and 20% of them were active in at least one assay; those are over-represented in the sample as a whole.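 Compound tested at a single concentration for 48 hours in 96-well plates; a percent growth value below 10 was scored as active.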 A number with no mark means an inactive call. The source made the active and inactive calls.
# How the values were obtained:
# Assay in all cases: NCI-60 one-dose screen, 48 h (100 = growth as untreated, 0 = no growth, -100 = all killed)
# Details in all cases: 10 µM unless noted
# [1] = system: SR leukemia
# [2] = system: RPMI-8226 leukemia
# [3] = system: OVCAR-8 ovarian
# [4] = system: OVCAR-5 ovarian
# [5] = system: OVCAR-4 ovarian
# [6] = system: SK-OV-3 ovarian
# [7] = system: IGROV1 ovarian
# [8] = system: OVCAR-3 ovarian
# [9] = system: HS 578T breast
# [10] = system: NCI/ADR-RES ovarian
# [11] = system: T-47D breast
# [12] = system: BT-549 breast
# [13] = system: MDA-MB-435 melanoma
# [14] = system: SW-620 colon
# [15] = system: MCF7 breast
# [16] = system: HCT-116 colon
# [17] = system: HCC-2998 colon
# [18] = system: KM12 colon
Structure (SMILES),growth [1],growth [2],growth [3],growth [4],growth [5],growth [6],growth [7],growth [8],growth [9] [%],growth [10],growth [11],growth [12],growth [13],growth [14],growth [15],growth [16],growth [17],growth [18]
COc1cccc(/C=C/C(=O)c2sc(Nc3ccc(O)cc3)nc2C)c1,35.8%,4.79% (active),99.4%,111%,96.9%,103%,88.1%,75.7%,103,99%,90.8%,14.6%,88.4%,110%,72.2%,87.4%,105%,78.4%
O=C(/C=C/CN1CCOCC1)Nc1cc2c(Nc3cccc(Cl)c3F)ncnc2cc1OCCOC(F)F,97.1%,84.5%,67.6%,49.5%,82.4%,9.17% (active),6.79% (active),68.3%,64.9,60.9%,15.1%,86%,97.2%,90.7%,65.5%,82.9%,86.2%,90.2%
CCOC(=O)CC(C#N)(CC(=O)OCC)C(=O)OCC,100%,96.1%,88.8%,99.9%,104%,117%,118%,112%,117,106%,105%,106%,94.8%,108%,101%,102%,109%,106%
COc1ccc2c(c1)NC(=O)CN2c1nc(NC2CC2)nc2ccccc12,31.5%,32.7%,18.3%,44%,40.3%,23.9%,24.5%,-19.7% (active),26.6,5.39% (active),13.2%,-17% (active),-36% (active),23.6%,9.56% (active),0.461% (active),6.95% (active),3.45% (active)
CCn1cc(C2NC(=O)c3cc(F)ccc3N2)c2cccc(Cl)c21 (stereo unspecified),-10.1% (active),9.88% (active),-35.9% (active),36%,39.4%,27.7%,18.2%,6.84% (active),12.4,1.68% (active),58.3%,26.9%,-31.7% (active),20.8%,15.5%,8.12% (active),7.64% (active),19.2%
CCN(CC)CCC(=O)c1cccc2ccccc12,53.4%,44.4%,104%,98.3%,119%,121%,101%,113%,101,104%,85.1%,110%,108%,104%,63.9%,109%,97.1%,103%
CCOP(=O)(CCN1CCN(CCCCCOc2cc3c(cc2OC)C(=O)N2CCC[C@H]2C=N3)CC1)OCC,28.7%,-10.5% (active),83.4%,106%,87.8%,118%,-26% (active),119%,84.5,88.5%,46%,52.5%,93.7%,63.5%,35.9%,80.1%,80.8%,111%
Cc1ccc2nc(-c3c(CCCO)noc3N)[nH]c(=O)c2c1,71.8%,90.4%,106%,120%,97.4%,106%,4.96% (active),104%,104,123%,107%,102%,110%,103%,88.7%,102%,128%,102%
O=C(Nc1cccc(C(F)(F)F)c1)Nc1ccc(OCc2nnc(-c3ccccc3)o2)c(F)c1,5.85% (active),2.02% (active),38.5%,50.9%,34.5%,69.1%,45.9%,15.6%,39.2,37%,21.1%,29.6%,49.4%,28.7%,24.8%,14.6%,64.3%,12.2%
CN(C)c1ccc(C2CC(c3ccccc3)=NN2/C=C2\SC(=O)NC2=O)cc1 (stereo unspecified),50.8%,87.7%,100%,94.2%,82.6%,115%,94%,101%,98.1,95.2%,86.7%,87%,83.1%,83.9%,65.4%,85.9%,101%,82.2%
C=C1C(=O)O[C@H]2[C@H]1CC/C(Cn1cc(-c3ccsc3)nn1)=C\CC[C@@]1(C)O[C@@H]21,3.37% (active),-43.2% (active),-4.45% (active),-18.3% (active),-46.6% (active),83.1%,-16% (active),-94.8% (active),28.2,32%,-62% (active),-56.3% (active),-16% (active),-71.3% (active),-72.6% (active),-96.4% (active),-46.7% (active),34.3%
CCN(CC)CCCNc1nc(C)cc(Nc2ccc3nc(C)cc(N)c3c2)n1,110%,102%,106%,102%,116%,89.9%,97.8%,106%,109,101%,92.2%,84.9%,103%,117%,92.8%,93%,97.6%,101%
COc1cc(-c2csc(NC(=O)c3cc(C(F)(F)F)cc(C(F)(F)F)c3)n2)cc(OC)c1OC,40.4%,14.1%,25.5%,60.1%,23.4%,35.4%,46%,10.6%,35.1,16.2%,-15.9% (active),18.7%,28.6%,44%,18.4%,14.4%,31%,22.1%
C=CCN=C1NC(=O)/C(=C/c2cc(C(C)(C)C)c(O)c(C(C)(C)C)c2)S1,32.9%,92.1%,95.8%,92.1%,70.3%,74.8%,85.7%,46.9%,76.9,70%,47.1%,55.6%,-2.99% (active),63.5%,43.8%,46.4%,89.8%,61.4%
COc1ccc(-c2nc3sccn3c2-c2ccnc(NCCCNS(=O)(=O)c3ccc4ccccc4c3)n2)cc1,57%,54.9%,57.3%,132%,68.1%,95.1%,75.3%,82.7%,92.1,53.5%,32.6%,65.3%,50%,105%,52.2%,60.2%,84.1%,50.1%
O=S(=O)(NCCNc1cc(-c2cn(-c3ccccc3)nc2-c2ccccc2)ccn1)c1cccc2ccccc12,56%,38.7%,56%,74.4%,49.1%,66.3%,63.1%,59.5%,56.3,43.8%,24.3%,49.3%,46.3%,62.5%,28.2%,34.8%,56.4%,41.6%
O=c1[nH]c(CN2CCN(c3ccccc3F)CC2)nc2sc3c(c12)CCC3,94.8%,107%,101%,96.8%,112%,96.5%,84.7%,118%,121,111%,99.1%,98.8%,118%,105%,107%,105%,117%,106%

# Source: PubChem BioAssay (NCI)
